PubChem BioAssay (NCATS)
Several values for one entry are separate records, joined by “and”; a condition that tells them apart may be missing. Equal entries are not always repeated. Records with an inconclusive call do not appear. Activity calls are given as the source filed them. Unless noted, the call rests on the fitted dose curve; in most records, active means well fitted curve in the direction sought with a large enough effect; inconclusive means small, poorly fitted or top-dose-only effect, or another doubt; inactive means no such curve, though single readings can be large; an effect the other way counts as inactive or inconclusive.

Assays:
[1] = Cell Viability - SH-SY5Y (AID 544); conditions: SH-SY5Y neuroblastoma cell viability; viability change, negative = cytotoxic: at 92.2 µM (top of the series);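 further: cells exposed to compound for 40 hours; nearly all actives have a fitted effect of over 55% in size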; further: potency means the concentration at half of the fitted maximal effect
Method in brief: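 Cytotoxicity measured via ATP-dependent luciferase luminescence (CellTiter-Glo) following 40 h, 37 °C exposure of 1500 SH-SY5Y cells per well. Concentration-response data were fitted with the standard Hill equation to give AC50.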

[2] = Cellular Toxicity (caspase-3) Jurkat (AID 655); conditions: Jurkat caspase-3 activation, luminescence; caspase-3 activation: at 92.2 µM (top of the series), DMSO = 0%, tamoxifen = 100%;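 further: cells exposed to compound for 16 h at 37 °C before reading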
Method in brief: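 Caspase 3/7 activation is scored as increased luminescence in Jurkat cells cultured with compound for 16 hours in complete medium. AC50 values come from Hill fits of qHTS concentration-response data normalized to DMSO and 100 uM tamoxifen controls.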

[3] = MultiTox-Fluor Cytotoxicity Assay - LYMP1-003 - Live Cells (AID 962);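 further: cells exposed to compound for 16 hours at 37 °C; 0% = DMSO only and full loss = 92 µM tetraoctylammonium bromide; cytotoxic hits lower the live-cell protease signal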
Method in brief: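 Live-cell protease activity (GF-AFC substrate, 405/510 nm, 60 min at room temperature) after 16 h, 37 C compound exposure of human lymphoblastoid LYMP1-003 cells; concentration-response fitted to the Hill equation for AC50.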

[4] = Cell Viability - LYMP1-003 - Assay at 24 hr (AID 963);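 further: plate controls were DMSO only for no effect and tetraoctylammonium bromide positive control for full effect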
Method in brief: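 Concentration-response qHTS: ATP loss measured by CellTiter-Glo luminescence after 24 h compound exposure at 37 C. Cells were LYMP1-003 human lymphoblastoid, 2500 per well. AC50 derived via standard Hill equation modeling.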

[5] = Cell Viability - LYMP1-003 - Assay at 40 hr (AID 964); further: on the % scale 0 is the no-effect control and ±100 the full control effect; nearly all actives have a fitted effect of over 60% in size
Method in brief: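 Viability is taken as cellular ATP, read by CellTiter-Glo luminescence after 40 h of compound exposure at 37 C. Cells: human lymphoblastoid line LYMP1-003 at 2500/well; AC50 values derived by Hill-equation fitting of concentration-response data.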

[6] = Cell Viability - LYMP2-003 (AID 965);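 further: cells exposed to compounds for 24 h before reading; 0% = DMSO only and full effect = 92 µM tetraoctylammonium bromide; nearly all actives have a fitted effect of over 50% in size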
Method in brief: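 Acute cytotoxicity is scored as a concentration-dependent drop in intracellular ATP, measured by luciferase luminescence in human lymphoblastoid cells treated for 24 hours at 37 C. AC50 values derive from Hill-equation modelling.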

[7] = Cell Viability - LYMP2-004 (AID 966);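 further: plate controls were DMSO only for no effect and tetraoctylammonium bromide control for full effect; nearly all actives have a fitted effect of over 65% in size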
Method in brief: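 AC50 values come from Hill modelling of concentration-dependent loss of intracellular ATP, measured by CellTiter-Glo luminescence. Human LYMP2-004 lymphoblastoid cells (2500/well) were exposed to compound for 24 h at 37 C.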

[8] = Cell Viability - LYMP2-017 (AID 972); further: on the % scale 0 is the no-effect control and ±100 the full control effect; nearly all actives have a fitted effect of over 55% in size
Method in brief: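 CellTiter-Glo luminescence (cellular ATP, 30 min RT) measured cytotoxicity after 24 hr compound treatment at 37 C. Cells were a human lymphoblastoid line, LYMP2-017, plated at 2500/well and incubated 5 hr first; concentration-response fitted with Hill equation for AC50.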

[9] = Cell Viability - LYMP2-025 (AID 976);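 further: plate controls were DMSO only for no effect and tetraoctylammonium bromide control for full effect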
Method in brief: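 Cytotoxicity read as loss of intracellular ATP (luciferase luminescence) after 24 h compound treatment at 37 C. Uses LYMP2-025 lymphoblastoid cells in 1536-well format; Hill-equation modelling gives AC50; tetraoctylammonium bromide as positive control.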

[10] = Cell Viability - LYMP2-007 (AID 979);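 further: cells exposed to compound for 24 h before reading; 0% = DMSO only and the negative end = 92 µM tetraoctylammonium bromide; nearly all actives have a fitted effect of over 60% in size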
Method in brief: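 AC50 values come from Hill-equation fits of luminescent intracellular ATP (CellTiter-Glo, 30 min, room temperature) following 24 h compound exposure at 37 C. Cells: LYMP2-007 lymphoblastoid line, 2500 per well, in complete culture medium.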

[11] = Cell Viability - LYMP2-008 (AID 980); further: nearly all actives have a fitted effect of over 60% in size; further: potency means the concentration at half of the fitted maximal effect
Method in brief: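 Cytotoxicity determined from ATP-dependent luciferase luminescence (CellTiter-Glo) following 24 h compound exposure of human lymphoblastoid LYMP2-008 cells at 37 C. Concentration-response data fitted to the Hill equation to give AC50.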

[12] = Cell Viability - LYMP2-012 (AID 982);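 further: cellular ATP by luciferase luminescence where a drop means cytotoxicity; cells exposed to compound for one day before reading; 0% = DMSO only and full loss = 92 µM tetraoctylammonium bromide; nearly all actives have a fitted effect of over 55% in size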
[13] = Cell Viability - LYMP2-014 (AID 983);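 further: plate controls were DMSO only for no effect and 92 µM tetraoctylammonium bromide for full effect; nearly all actives have a fitted effect of over 50% in size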
Method in brief: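 Intracellular ATP loss, read by luciferase luminescence, measures acute cytotoxicity after 24 h compound exposure of lymphoblastoid LYMP2-014 cells (2500/well, 37 C). Concentration-response data fitted to the Hill equation for AC50.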

[14] = Cell Viability - LYMP2-018 (AID 985);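 further: plate controls were DMSO only for no effect and tetraoctylammonium bromide at 92 µM for full effect; nearly all actives have a fitted effect of over 50% in size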
Method in brief: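 Viability read as CellTiter-Glo luminescence (cellular ATP) after 24 hr compound exposure at 37 C of 2500 LYMP2-018 lymphoblastoid cells/well, pre-plated 5 hr. Hill-equation modelling gave AC50.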

[15] = Cell Viability - LYMP1-002 - Assay at 40 hr (AID 994);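 further: 0% = DMSO only and full inhibition = 92 µM tetraoctylammonium bromide; nearly all actives have a fitted effect of over 60% in size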
Method in brief: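 Cytotoxicity was read as loss of cellular ATP (CellTiter-Glo luminescence) after 40 hr compound exposure at 37 C of 2500 LYMP1-002 lymphoblastoid cells per well. Concentration-response data were fitted with the standard Hill equation to give AC50.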

[16] = qHTS assay for small molecule agonists of retinoid X receptor alpha signaling (AID 588544; calls by dose curve;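 on activation: 0% = DMSO basal wells and 100% = reference agonist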); conditions: HEK293T RXRa-UAS-bla, beta-lactamase reporter, 18 h; 530 nm emission
[17] = target: Retinoic acid receptor RXR-alpha (Homo sapiens) (UniProt P19793); assay: as above
Sequence of Retinoic acid receptor RXR-alpha (Homo sapiens) (P19793 whole entry, looked up): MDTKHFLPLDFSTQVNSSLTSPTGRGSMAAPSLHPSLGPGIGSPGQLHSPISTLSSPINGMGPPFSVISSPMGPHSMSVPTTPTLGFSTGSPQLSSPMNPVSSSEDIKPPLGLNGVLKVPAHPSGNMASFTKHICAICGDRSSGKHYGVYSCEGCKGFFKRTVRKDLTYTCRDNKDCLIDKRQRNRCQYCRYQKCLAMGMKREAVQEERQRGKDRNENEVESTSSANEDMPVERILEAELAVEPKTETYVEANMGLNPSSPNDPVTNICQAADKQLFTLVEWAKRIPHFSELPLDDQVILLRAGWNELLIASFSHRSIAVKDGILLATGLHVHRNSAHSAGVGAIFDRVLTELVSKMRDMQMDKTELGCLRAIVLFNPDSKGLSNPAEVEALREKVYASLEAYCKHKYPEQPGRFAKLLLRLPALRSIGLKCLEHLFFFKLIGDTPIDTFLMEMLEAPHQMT

[18] = qHTS assay for small molecule antagonists of retinoid X receptor alpha signaling (AID 588546); conditions: HEK293T RXRa-UAS-bla, beta-lactamase ratio, antagonist mode; measured here: W530 green channel, cytotoxicity proxy;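 further: cells stimulated with 9-cis-retinoic acid as agonist; on the % scale 0 is the no-effect control and ±100 the full control effect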
Method in brief: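 Beta-lactamase reporter inhibition, read as CCF4 fluorescence ratio (ex 405, em 460/530 nm) after 2 h at RT. HEK293T UAS-bla cells, 2500/well, were stimulated with 9-cis-RA at 500 or 100 nM final alongside test compound for 18 h at 37 C.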

[19] = qHTS assay for small molecule antagonists of the retinoid-related orphan receptor gamma (ROR-gamma) signaling pathway - cell viability counter screen (AID 720652; active means well fitted curve in the direction sought with a large enough effect in the repeat runs; an effect the other way counts as inactive or inconclusive;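 further: CHO reporter cells with doxycycline-induced ROR-gamma expression; compound exposure lasted 16 hr before ATP read; on the % scale 0 is the no-effect control and ±100 the full control effect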)
Method in brief: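 Cytotoxicity counter screen: intracellular ATP (CellTiter-Glo luminescence) measured in the doxycycline-induced CHO RORE-luciferase reporter line after 16 hr compound exposure at 37 C, 5% CO2.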

[20] = Cell Viability - LYMP2-019 (AID 973);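 further: 0% = DMSO alone and full effect = 92 µM tetraoctylammonium bromide; nearly all actives have a fitted effect of over 55% in size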
Method in brief: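 AC50 values come from Hill-equation fits of luminescent intracellular ATP (CellTiter-Glo, 30 min, room temperature) following 24 h compound exposure at 37 C. Cells: LYMP2-019 lymphoblastoid line, 2500 per well, in complete culture medium.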

c1ccc(P(c2ccccc2)c2ccccc2)cc1
inactive: Potency [1] | caspase-3 activation [2] 0.655% | outcome [3] | outcome [4] | Potency [5] | Potency [6] | Potency [7] | Potency [8] | Potency [9] | Potency [10] | Potency [11] | Potency [12] | Potency [13] | Potency [14] | Potency [15] | outcome [17] | Potency [19]
-7.38%: max response [18]
22.6%: max response [16]

ClP(Cl)(Cl)(Cl)Cl
4.58%: max response [18]
5.7%: max response [16]
inactive: caspase-3 activation [2] 0.993% | outcome [3] | outcome [4] | Potency [5] | Potency [6] | Potency [7] | Potency [8] | Potency [20] | Potency [9] | Potency [10] | Potency [11] | Potency [12] | Potency [13] | Potency [14] | Potency [15] | outcome [17] | Potency [19]

O=S(=O)(Cl)c1ccccc1
active: viability change, negative = cytotoxic [1] -100%
inactive: caspase-3 activation [2] 0.656% | outcome [3] | outcome [4] | Potency [5] | Potency [6] | Potency [7] | Potency [8] | Potency [20] | Potency [9] | Potency [10] | Potency [11] | Potency [12] | Potency [13] | Potency [14] | Potency [15] | outcome [17] | Potency [19]
25.3% and -4.13%: max response [18]
-12.3%: max response [16]

Cc1ccc2c(C)cccc2c1
inactive: Potency [1] | caspase-3 activation [2] -1.07% | outcome [3] | outcome [4] | Potency [5] | Potency [6] | Potency [7] | Potency [8] | Potency [20] | Potency [9] | Potency [10] | Potency [11] | Potency [12] | Potency [13] | Potency [14] | Potency [15] | outcome [17] | Potency [19]
-13.5%: max response [16]
4.96%: max response [18]

CCCN(CCC)c1c([N+](=O)[O-])cc(C(F)(F)F)cc1[N+](=O)[O-]
-6.59% and -3.08%: max response [18]
-17.3% and 1.94%: max response [16]
inactive: Potency [1] | caspase-3 activation [2] 2.21% | outcome [3] | outcome [4] | Potency [5] | Potency [6] | Potency [7] | Potency [8] | Potency [20] | Potency [9] | Potency [10] | Potency [11] | Potency [12] | Potency [13] | Potency [14] | Potency [15] | outcome [17] | Potency [19]

[N-]=[N+]=[N-]
inactive: Potency [1] | caspase-3 activation [2] 1.16% | outcome [3] | outcome [4] | Potency [5] | Potency [6] | Potency [8] | Potency [20] | Potency [9] | Potency [10] | Potency [11] | Potency [12] | Potency [13] | Potency [14] | Potency [15] | outcome [17] | Potency [19]
-3.73%: max response [18]
-2.08%: max response [16]

Nc1c(Cl)cc([N+](=O)[O-])cc1Cl
inactive: Potency [1] | caspase-3 activation [2] 3.21% | outcome [3] | outcome [4] | Potency [5] | Potency [6] | Potency [7] | Potency [8] | Potency [20] | Potency [9] | Potency [10] | Potency [11] | Potency [12] | Potency [13] | Potency [14] | Potency [15] | outcome [17] | Potency [19]
-1.27% and -9.53%: max response [16]
7.55% and -9.5%: max response [18]

Brc1cccc(-c2ccccc2)c1
-12%: max response [16]
inactive: Potency [1] | caspase-3 activation [2] 1.47% | outcome [3] | outcome [4] | Potency [5] | Potency [6] | Potency [7] | Potency [8] | Potency [20] | Potency [9] | Potency [10] | Potency [11] | Potency [12] | Potency [13] | Potency [14] | Potency [15] | outcome [17] | Potency [19]

C=CC(=O)OCCN(C)C
-6.38%: max response [18]
inactive: Potency [1] | caspase-3 activation [2] 1.53% | outcome [3] | outcome [4] | Potency [5] | Potency [6] | Potency [7] | Potency [8] | Potency [20] | Potency [9] | Potency [10] | Potency [11] | Potency [12] | Potency [13] | Potency [14] | Potency [15] | outcome [17] | Potency [19]
-14.1%: max response [16]

ClCC(Cl)Cl
2.25%: max response [18]
inactive: Potency [1] | caspase-3 activation [2] 0.231% | outcome [3] | outcome [4] | Potency [5] | Potency [6] | Potency [7] | Potency [8] | Potency [20] | Potency [9] | Potency [10] | Potency [11] | Potency [12] | Potency [13] | Potency [14] | Potency [15] | outcome [17] | Potency [19]
-11.1%: max response [16]

Cc1ccc(N)c(N)c1
active: Potency [1] 12.6 µM | Potency [11] 39.8 µM
-6.94%: max response [16]
inactive: Potency [9] | Potency [13] | outcome [17]
1.53%: max response [18]

Oc1cccc(Cl)c1Cl
inactive: Potency [1] | caspase-3 activation [2] 0.319% | outcome [3] | outcome [4] | Potency [5] | Potency [6] | Potency [7] | Potency [8] | Potency [20] | Potency [9] | Potency [10] | Potency [11] | Potency [12] | Potency [13] | Potency [14] | Potency [15] | outcome [17] | Potency [19]
-4.72%: max response [18]
-10%: max response [16]

Clc1cccc(Cl)c1Cl
4.23% and 3.5%: max response [16]
inactive: Potency [1] | caspase-3 activation [2] -0.0806% | outcome [3] | outcome [4] | Potency [5] | Potency [6] | Potency [7] | Potency [8] | Potency [20] | Potency [9] | Potency [10] | Potency [11] | Potency [12] | Potency [13] | Potency [14] | Potency [15] | outcome [17] | Potency [19]
3.05% and -10.8%: max response [18]

Nc1ccc(Oc2ccc(N)cc2)cc1
inactive: Potency [1] | caspase-3 activation [2] 3.63% | outcome [3] | outcome [4] | Potency [5] | Potency [6] | Potency [7] | Potency [8] | Potency [20] | Potency [9] | Potency [10] | Potency [11] | Potency [12] | Potency [13] | Potency [14] | Potency [15] | outcome [17] | Potency [19]
6.59% and -0.644%: max response [16]
-3.97% and -1.47%: max response [18]

CCCCCC[N+](=O)[O-]
-16.5%: max response [16]
inactive: Potency [1] | caspase-3 activation [2] 0.0633% | outcome [3] | outcome [4] | Potency [5] | Potency [6] | Potency [7] | Potency [8] | Potency [20] | Potency [9] | Potency [10] | Potency [11] | Potency [12] | Potency [13] | Potency [14] | Potency [15] | outcome [17] | Potency [19]
-11.1%: max response [18]
